# Assay results reported in PubChem BioAssay.
# Values without a mark were called inactive. How the calls were made is not given here.
# Molecular target: Pantothenate synthetase (Mycobacterium tuberculosis (strain ATCC 25618 / H37Rv)) (UniProt P9WIL5)
# Experiment: Recombinant Mtb pantothenate synthetase (PanC) inhibitors, coupled enzyme, confirmatory (AID 375);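 further: 0% = full reaction with vehicle and 100% = no enzyme background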
# Details: coupled enzyme assay; at 10 µM, hits give high values
# Pantothenate synthetase (Mycobacterium tuberculosis (strain ATCC 25618 / H37Rv)), sequence (P9WIL5 whole entry, looked up): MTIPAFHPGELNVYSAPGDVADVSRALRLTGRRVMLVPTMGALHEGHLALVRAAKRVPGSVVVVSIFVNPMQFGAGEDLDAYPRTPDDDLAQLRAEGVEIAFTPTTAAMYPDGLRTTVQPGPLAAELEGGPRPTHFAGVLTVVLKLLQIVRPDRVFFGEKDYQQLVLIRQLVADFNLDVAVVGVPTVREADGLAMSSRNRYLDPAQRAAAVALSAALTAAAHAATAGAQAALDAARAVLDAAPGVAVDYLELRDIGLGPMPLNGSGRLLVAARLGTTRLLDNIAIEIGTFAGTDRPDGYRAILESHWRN
row,SMILES,inhibition
1,Cc1ccc(Cl)cc1N1CCN(C(=O)CN2C(=O)c3cccc4cccc2c34)CC1,6%
2,COc1cccc(Cn2c(-c3nonc3N)nc3ccccc32)c1,0%
3,Cn1c(C(=O)OCC(=O)NCC2CCCO2)cc2sccc21 (centres undefined),2%
4,CCOC(=O)c1c(C)oc2ccc(OCC(=O)N(CC)CC)cc12,4%
5,Cc1cc(Nc2ccccc2N2CCOCC2)n2ncnc2n1,0%
6,COc1ccc(NC(=O)C(C)NS(=O)(=O)c2ccc(NC(C)=O)cc2)cc1Cl (centres undefined),9%
7,COc1ccc(CNC(=O)Cn2nc(C(F)(F)F)c3c2CCC3)cc1,3%
8,O=S(=O)(NCCc1ccccc1F)c1cccc(S(=O)(=O)N2CCOCC2)c1,0%
9,COc1cccc(-c2cc(C(=O)NCc3ccc(Cl)cc3)no2)c1,0%
10,CCOC(=O)c1ccc(NC(=O)N2CCN(Cc3cccc(F)c3)CC2)cc1,0%
11,COC(=O)Cn1c(C)nc2c(sc3nc(C)cc(C)c32)c1=O,3%
12,CCOc1ccc(N(CC(=O)Nc2ccc(C)c(C)c2)S(=O)(=O)c2c(C)noc2C)cc1,0%
13,CCOC(=O)c1ccc(NC(=O)CSc2ncccn2)cc1,6%
14,O=C(NCc1ccco1)C1(S(=O)(=O)c2ccc(Cl)cc2)CC1,0%
15,COC(=O)c1ccc(NC(=O)C2CC(=O)N(c3cc(C)ccc3C)C2)cc1 (centres undefined),5%
16,CCOC(=O)C1=C(c2ccccc2)N2CCS(=O)(=O)N=C2S1,0%
17,O=C(NCCCN1CCN(Cc2ccccc2)CC1)C1CCN(c2nnc(-n3cccc3)s2)CC1,0%
18,Cc1cc(-c2ccccc2)nc2cc(C(=O)NCCCn3ccnc3)nn12,7%
19,COC(=O)C(CC(C)C)NC(=O)CSc1nc(-c2ccccc2)c(C#N)c(=O)[nH]1 (centres undefined),0%
20,CNC(=O)CSc1nc2c(c(=O)n(C)c(=O)n2C)n1Cc1ccc(C)cc1,0%
21,CCOc1ccccc1Nc1nc2ccccc2[nH]1,1%
22,C=CCOc1nc2c(c(=O)n(C)c(=O)n2C)n1Cc1c(Cl)cccc1Cl,1%
23,O=C(Nc1ccc(CN2CCOCC2)cc1)c1cc2ccccn2n1,0%
24,CC1CCN(C(=O)c2cc(-c3ccc(Cl)c(Cl)c3)on2)CC1,3%
